# Source: PubChem BioAssay
# DAX1 inh-1 = DAX1 (NR0B1) inhibition, primary screen; HEK293T StAR-luciferase reporter, SF-1/DAX-1 repression relief; 1.1% of 370,000 active; AID 652010; inhibition, % at 6.8 µM;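 active means inhibition above the mean over all tested compounds plus 3 SD, cut at about 3.6% in these data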;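 further: 0% = DAX-1 cells with DMSO and 100% = cells lacking DAX-1 with DMSO; higher inhibition means more luminescence from relief of DAX-1 repression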
# ssDAF-12 act = activators of S. stercoralis DAF-12 nuclear receptor; activation, % at 6.8 µM; HEK293 ssDAF-12/GRIP1 lit1-tk-luc reporter, luminescence; % of 3 µM dafachronic acid response; 1% of 370,000 active;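 active means activation above the mean over all tested compounds plus 3 SD, cut at about 0.9% in these data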;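 further: 0% = DMSO-only wells and 100% = 3 µM delta7-dafachronic acid wells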
# DAX1 inh-2 = inhibits human nuclear receptor DAX1; 0.99% of 340,000 active; inhibition, % at 6.75 µM; HEK293 Gal4-DAX1 luciferase reporter, luminescence;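 active means inhibition above the mean over all tested compounds plus 3 SD, cut at about 4.2% in these data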;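 further: 0% = DAX1-transfected cells with DMSO and 100% = empty-vector control cells with DMSO; inhibition shows as a rise in luminescence from relieved DAX1 repression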
# Target sequence (P51843 207-470 limits assumed): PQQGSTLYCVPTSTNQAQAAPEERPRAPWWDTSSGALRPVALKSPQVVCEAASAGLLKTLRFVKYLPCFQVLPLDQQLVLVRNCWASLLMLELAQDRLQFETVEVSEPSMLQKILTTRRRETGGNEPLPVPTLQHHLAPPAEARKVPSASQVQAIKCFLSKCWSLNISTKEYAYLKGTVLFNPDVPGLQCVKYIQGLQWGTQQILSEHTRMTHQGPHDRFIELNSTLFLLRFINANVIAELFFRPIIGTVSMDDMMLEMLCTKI
# hgDAF-12 ag = hgDAF-12 agonism, primary luciferase screen. activation, % at 6.8 µM. HEK293 GAL4-hgDAF12 UAS-luciferase reporter, agonist luminescence; normalized to butyrate control. 1.8% of 370,000 active. AID 687014;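 active means activation above a cutoff set at the mean of all screened compounds plus 3 SD, cut at about 10% in these data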;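 further: 0% = DMSO wells and 100% = sodium butyrate wells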
# hcDAF-12 act = activators of H. contortus DAF-12 nuclear receptor. 1.4% of 370,000 active. HEK293 hcDAF-12 lit1-tk-luc reporter, luminescence; 0% DMSO, 100% Δ7-dafachronic acid. AID 652067. activation, % at 6.8 µM;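 active means activation above the mean of all tested compounds plus 3 SD, cut at about 5.5% in these data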;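 further: 100% = response to 3 µM Δ7-dafachronic acid high control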
# LXR ag = LXR-beta agonism as hcDAF-12 counter-screen. shares compounds with hcDAF-12 act. activation, % at 6.8 µM. 3,400 tested, under 10 active. HEK293 Gal4-LXR tk-luc reporter, luminescence, 24 h; normalized: DMSO 0%, positive control 100%;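 active means mean percent activation of the reporter above a cutoff set as the average over tested compounds plus their standard deviation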
# Target sequence (P55055 whole entry, looked up, the tested form may be a part): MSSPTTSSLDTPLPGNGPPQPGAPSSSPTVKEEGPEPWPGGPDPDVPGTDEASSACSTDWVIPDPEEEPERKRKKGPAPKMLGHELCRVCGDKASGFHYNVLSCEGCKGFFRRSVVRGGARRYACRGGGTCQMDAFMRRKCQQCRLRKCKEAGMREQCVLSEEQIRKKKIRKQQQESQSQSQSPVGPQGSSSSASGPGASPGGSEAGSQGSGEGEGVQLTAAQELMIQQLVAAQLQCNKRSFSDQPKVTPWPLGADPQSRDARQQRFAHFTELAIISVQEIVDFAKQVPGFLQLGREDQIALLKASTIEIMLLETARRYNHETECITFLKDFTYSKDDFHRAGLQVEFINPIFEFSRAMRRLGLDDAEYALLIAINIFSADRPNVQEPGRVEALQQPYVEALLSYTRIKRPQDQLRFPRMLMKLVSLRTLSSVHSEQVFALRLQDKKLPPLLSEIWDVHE
# hcDAF12 ag = hcDAF-12 agonism, confirmation assay | shares compounds with hcDAF-12 act | HEK293 hcDAF-12 lit1-tk-luc reporter, luminescence; % of Δ7-dafachronic acid response | activation, % at 6.8 µM | 61% of 3,400 active;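 active means mean activation across triplicate tests above the threshold derived from the earlier primary screen, cut at about 5.5% in these data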;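 further: 0% = DMSO only wells and 100% = 3 µM Δ7-dafachronic acid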
# hgDAF12 conf = confirmation of H. glycines DAF-12 agonists. shares compounds with hgDAF-12 ag. HEK293 GAL4-hgDAF12 luciferase reporter, agonist mode; percent of butyrate response. activation, % at 6.8 µM. 80% of 3,300 active. AID 743050;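 active means mean activation over triplicate wells above the hit cutoff derived from the earlier primary screen, cut at about 11% in these data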;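 further: 0% = DMSO low control and 100% = 2 mM sodium butyrate high control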
# LXRb DAF12 ctr = LXR-beta agonism as DAF-12 counter-screen; activation, % at 6.8 µM; HEK293 Gal4-LXR luciferase reporter, 24 h; shares compounds with hgDAF-12 ag; 3,300 tested, under 10 active;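 active means mean activation of the triplicate above a set limit carried over from the primary screen, none filed active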
# * hit, by the source's call; / = no result given. Sampled rows, rich in hits. Any-hit rate of the full collection: about 4.1%.
SMILES,DAX1 inh-1,ssDAF-12 act,DAX1 inh-2,hgDAF-12 ag,hcDAF-12 act,LXR ag,hcDAF12 ag,hgDAF12 conf,LXRb DAF12 ctr
Cc1cc2ccccn2c1C(=O)Nc1ccccc1,0.7,1.0*,0.9,4.3,9.7*,0.4,9.6*,/,/
Cc1cc(N)n(-c2cc(C)c3ccccc3n2)n1,3.5,1.6*,1.4,16.6*,9.9*,1.3,13.5*,17.1*,0.7
Cc1cc(C(=O)COC(=O)c2ccc(O)cc2)c(C)n1CC(F)(F)F,4.2*,0.8,1.7,14.8*,8.9*,1.3,7.3*,17.7*,0.7
Nc1c(-c2ccccc2)cnn1-c1cccc(Cl)c1,2.5,-0.2,3.6,15.0*,7.1*,0.9,4.2,16.6*,0.7
O=C(NCCc1ccccc1)c1ccc(S(=O)(=O)N2CCCCC2)cc1,-0.1,-1.6,0.9,0.2,-2.1,/,/,/,/
O=C(N/N=C/c1c[nH]c2ccc(Br)cc12)C1CC1,-0.3,-1.1,0.3,-0.1,-0.6,/,/,/,/
Cc1ccccc1OCC1CNC(=O)O1 (configuration not stated),-0.6,-1.4,0.1,-2.2,0.2,/,/,/,/
O=C(NCc1ccc(F)cc1)c1cc2ccccn2n1,-0.7,-0.4,0.7,2.4,-0.8,/,/,/,/
COC(=O)c1cc2c(c3c4cc(C)ccc4n(S(=O)(=O)c4cccc(C)c4)c13)C(=O)N(Cc1ccc(C(F)(F)F)cc1)C2,0.3,-0.5,/,0.3,1.6,/,/,/,/
Cc1ccc(C)c(NC(=O)c2cc3ccccn3n2)c1,3.6*,0.2,0.6,20.7*,7.8*,1.0,2.8,18.2*,0.8
CN1CCSc2ccc(C(=O)Nc3cc(F)ccc3F)cc21,4.3*,1.1*,9.5*,19.7*,7.2*,1.5,4.0,17.9*,0.9
OCc1ccccc1-c1ccc2nccn2c1,0.7,-1.1,/,-0.9,1.3,/,/,/,/
Cc1cccc(C(=O)N/N=C2/SCC(=O)N2Cc2ccccc2)c1,0.6,-1.2,-0.2,-2.2,-0.2,/,/,/,/
Cc1ccc(NC(=O)CN(C)C(=O)c2cccc(Br)c2)cc1,-0.6,-0.5,-0.2,2.1,1.0,/,/,/,/
CC(=O)c1cc(C(=O)N2CCc3c([nH]c4ccccc34)C2CC(C)C)[nH]n1 (configuration not stated),0.6,0.1,-0.1,1.1,2.9,/,/,/,/
c1ccc(OCc2nc3ccccc3s2)cc1,3.3,1.6*,5.8*,13.9*,8.6*,0.9,5.9*,17.9*,1.0
Cc1ccc(-c2onc3ccc(C(=O)O)cc23)cc1,3.5,1.0*,-2.5,18.8*,9.4*,1.2,8.7*,23.4*,1.1
N/C(=N\OC(=O)c1ccccc1)c1cccnc1,2.1,-0.1,1.1,8.0,1.0,/,/,/,/
CCOC(=O)/C(=N\Nc1ncnc2ccccc12)c1ccc(OC)cc1,2.5,2.4*,0.8,18.3*,16.8*,1.6,11.5*,17.3*,1.0
COc1cccc(/C=C/c2ccc3cccc(O)c3n2)c1,0.0,1.5*,0.8,14.5*,9.0*,1.6,8.5*,23.9*,0.9
COc1ccc(-c2nc3ccccn3c2Cl)cc1,2.5,3.2*,-0.5,14.1*,15.0*,1.7,18.6*,24.0*,1.2
CC(=O)Nc1ccc(N2CCCCC2)cc1,0.6,-1.4,-0.3,1.5,-1.7,/,/,/,/
Oc1cccc(/C=C/c2ccc3cccc(O)c3n2)c1,3.6*,4.7*,2.8,23.4*,26.1*,2.3,21.3*,27.8*,1.3
CCN(CC)C(=O)CC[C@@H]1CC[C@]2(CCCN(C(=O)c3ccccc3)C2)O1,1.3,-1.0,/,-1.8,-0.6,/,/,/,/
CC(=O)Nc1ccc2nc(NC(=O)c3cccs3)sc2c1,4.2*,1.8*,3.0,21.0*,6.7*,1.2,9.2*,12.8*,0.8
SMILES,DAX1 inh-1,ssDAF-12 act,DAX1 inh-2,hgDAF-12 ag,hcDAF-12 act,LXR ag,hcDAF12 ag,hgDAF12 conf,LXRb DAF12 ctr
O=C(Nc1cccc(C(F)(F)F)c1)c1cc[n+]([O-])cc1,-0.3,-0.8,-0.6,-1.9,-1.1,/,/,/,/
O=C(NC(=S)Nc1ccccc1N1CCCC1)c1ccco1,-0.2,0.1,/,4.9,7.6*,0.0,4.9,/,/
COc1ccc(/C(=N/Nc2ncnc3ccccc23)C(=O)O)cc1,1.9,1.8*,1.2,15.8*,11.2*,0.5,7.5*,15.6*,0.5
O=S(=O)(c1ccc(Br)cc1F)N1CCCCC1CCO (configuration not stated),0.1,-1.0,0.4,0.4,0.2,/,/,/,/
O=C(O)c1ccc(N/N=C/c2ccc(F)c(F)c2)cc1,3.5,0.6,-1.9,17.8*,11.5*,1.6,8.2*,16.3*,0.8
O=C(CCc1ccccc1)Nc1cc2c(cc1C(=O)O)OCCCO2,-0.8,-0.5,0.3,0.4,-2.0,/,/,/,/
Cc1cc(N2CCN(C(=O)OC(C)(C)C)C[C@@H]2C)ccc1N1CCN(Cc2ccccc2)[C@@H](C)C1,-1.2,-0.9,/,4.8,-0.8,/,/,/,/
CN1C(=O)c2cc(NC(=O)Nc3ccccc3)ccc2OC[C@H]2O[C@@H](CC(=O)N[C@H]3CCN(Cc4ccccc4)C3)CC[C@@H]21,0.3,-1.3,/,-3.5,0.9,/,/,/,/
O=C(O)c1ccc(N/N=C/c2ccc3nccnc3c2)cc1,-2.2,-3.6,-7.5,-13.6,-5.6,/,/,/,/
Cn1c(N)c(C(=O)CN2CCN(S(=O)(=O)c3ccccc3C#N)CC2)c(=O)n(C)c1=O,-0.7,-1.3,-0.1,-2.3,-1.6,/,/,/,/
COc1cc(OC)cc(C(=O)Nc2nc3ccc(S(C)(=O)=O)cc3s2)c1,-0.3,-1.2,0.1,5.5,3.4,/,/,/,/
O=C(Nc1ccc(Cl)c(Cl)c1)c1ccc2c(c1)OCO2,2.3,3.0*,1.6,18.9*,9.7*,1.4,7.2*,21.6*,1.2
COc1ccc(C(=O)Nc2ccncc2)c(OC)c1,0.5,-1.2,0.9,-0.2,-1.2,/,/,/,/
Cc1ccc(Nc2nc(-c3ccccc3)cs2)nc1,3.7*,1.9*,-1.3,13.3*,19.1*,2.1,16.5*,22.7*,1.4
COc1ccc(CN=C2NN=C(c3ccc(Cl)cc3)CS2)cc1,0.1,-1.2,-0.8,1.2,1.5,/,/,/,/
CC(C)C[C@H](NC(=O)[C@H](Cc1ccccc1)n1c(=O)[nH]c2ccccc2c1=O)C(=O)N1CCC(C(=O)O)CC1,-0.4,-0.5,0.2,0.6,2.4,/,/,/,/
